Test results published in PubChem BioAssay AID1159580 (chemical genetic matrix, 2015).
Out of some 5,500 compounds screened, about 2,000 (36%) were called active. Inconclusive results (about 18%) are left out. Cut-off read from the data, not from the text of the source: active = normalized growth mostly below about 0.91 (no sharp cut-off); inconclusive = no clear call, values can overlap the other calls; inactive = mostly above about 0.92. The list shows a part of the results.

Assay: chemical genetic growth profiling, strain panel (AID 1159580);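 note: tested at 20 µM; growth read once vehicle control cultures reached saturation at 30 °C; 1 = growth at the plate median or of vehicle wells; lower values mean less growth of the strain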
Settings: growth OD

Measured: normalized growth

CCCCC[C@H](CC(=O)NO)C(=O)N[C@H](C(=O)N1CCC[C@H]1CO)C(C)C
inactive: S. cerevisiae deletion strains, locus YJR043C, strain POL32, stronger effect = lower value 0.978 | S. cerevisiae deletion strains, locus YJR066W, strain TOR1, stronger effect = lower value 0.934 | S. cerevisiae deletion strains, locus YJR075W, strain HOC1, stronger effect = lower value 1.04 | S. cerevisiae deletion strains, locus YKL009W, strain mrt4, stronger effect = lower value 1.03 | S. cerevisiae deletion strains, locus YKL068W, stronger effect = lower value 1.01 | S. cerevisiae deletion strains, locus YKL085W, strain MDH1 (second series), stronger effect = lower value 1.02 | S. cerevisiae deletion strains, locus YKL085W, strain MDH1, stronger effect = lower value 1.02 | S. cerevisiae deletion strains, locus YKL160W, strain elf1, stronger effect = lower value 1.01 | S. cerevisiae deletion strains, locus YKL190W, strain CNB1, stronger effect = lower value 1.01 | S. cerevisiae deletion strains, locus YKR001C, strain vps1, stronger effect = lower value 1.02 | S. cerevisiae deletion strains, locus YKR026C, strain gcn3, stronger effect = lower value 1.01 | S. cerevisiae deletion strains, locus YKR091W, strain srl3, stronger effect = lower value 1.02 | S. cerevisiae deletion strains, locus YLL001W, strain dnm1, stronger effect = lower value 1.01 | S. cerevisiae deletion strains, locus YLL026W, stronger effect = lower value 1.02 | S. cerevisiae deletion strains, locus YLL041C, strain sdh2, stronger effect = lower value 1.01 | S. cerevisiae deletion strains, locus YLR027C, strain aat2, stronger effect = lower value 1.01 | S. cerevisiae deletion strains, locus YLR039C, strain RIC1, stronger effect = lower value 0.947 | S. cerevisiae deletion strains, locus YLR058C, strain SHM2, stronger effect = lower value 1.01 | S. cerevisiae deletion strains, locus YLR102C, strain apc9, stronger effect = lower value 1.02 | S. cerevisiae deletion strains, locus YLR113W, strain HOG1, stronger effect = lower value 0.972 | S. cerevisiae deletion strains, locus YLR221C, strain rsa3, stronger effect = lower value 1.01 | S. cerevisiae deletion strains, locus YLR258W, strain gsy2, stronger effect = lower value 1.02 | S. cerevisiae deletion strains, locus YLR262C, strain YPT6 (second series), stronger effect = lower value 1.02 | S. cerevisiae deletion strains, locus YLR262C, strain YPT6, stronger effect = lower value 0.938 | S. cerevisiae deletion strains, locus YLR268W, strain sec22, stronger effect = lower value 1.03 | S. cerevisiae deletion strains, locus YLR320W, strain mms22, stronger effect = lower value 1.04 | S. cerevisiae deletion strains, locus YLR330W, strain CHS5, stronger effect = lower value 1.02 | S. cerevisiae deletion strains, locus YLR342W, strain FKS1 (second series), stronger effect = lower value 0.961 | S. cerevisiae deletion strains, locus YLR342W, strain FKS1, stronger effect = lower value 1.02 | S. cerevisiae deletion strains, locus YLR357W, strain rsc2, stronger effect = lower value 1.05 | S. cerevisiae deletion strains, locus YLR370C, strain arc18, stronger effect = lower value 1.01 | S. cerevisiae deletion strains, locus YLR371W, strain rom2, stronger effect = lower value 1.04 | S. cerevisiae deletion strains, locus YLR384C, strain iki3, stronger effect = lower value 1.02 | S. cerevisiae deletion strains, locus YLR418C, strain cdc73, stronger effect = lower value 1.02 | S. cerevisiae deletion strains, locus YML016C, strain PPZ1, stronger effect = lower value 1.02 | S. cerevisiae deletion strains, locus YML032C, strain rad52, stronger effect = lower value 1.01 | S. cerevisiae deletion strains, locus YML120C, strain ndi1, stronger effect = lower value 1.02 | S. cerevisiae deletion strains, locus YML124C, strain tub3, stronger effect = lower value 1 | S. cerevisiae deletion strains, locus YMR058W, strain fet3, stronger effect = lower value 1.01 | S. cerevisiae deletion strains, locus YMR078C, strain ctf18, stronger effect = lower value 1.02 | S. cerevisiae deletion strains, locus YMR125W, strain sto1, stronger effect = lower value 1.03 | S. cerevisiae deletion strains, locus YMR129W, stronger effect = lower value 1.01 | S. cerevisiae deletion strains, locus YMR205C, strain PFK2, stronger effect = lower value 1.04 | S. cerevisiae deletion strains, locus YMR223W, strain ubp8, stronger effect = lower value 1.02 | S. cerevisiae deletion strains, locus YMR231W, strain pep5, stronger effect = lower value 1.01 | S. cerevisiae deletion strains, locus YMR263W, strain SAP30, stronger effect = lower value 1.03 | S. cerevisiae deletion strains, locus YMR307W, strain GAS1, stronger effect = lower value 1.03 | S. cerevisiae deletion strains, locus YNL067W, strain RPL9B, stronger effect = lower value 1.04 | S. cerevisiae deletion strains, locus YNL071W, strain lat1, stronger effect = lower value 1 | S. cerevisiae deletion strains, locus YNL153C, strain GIM3, stronger effect = lower value 1.04 | S. cerevisiae deletion strains, locus YNL183C, strain NPR1, stronger effect = lower value 0.942 | S. cerevisiae deletion strains, locus YNL209W, strain ssb2, stronger effect = lower value 1.01 | S. cerevisiae deletion strains, locus YNL233W, strain BNI4, stronger effect = lower value 1.03 | S. cerevisiae deletion strains, locus YNL248C, strain rpa49, stronger effect = lower value 1 | S. cerevisiae deletion strains, locus YNL250W, strain rad50, stronger effect = lower value 1.02 | S. cerevisiae deletion strains, locus YNL271C, strain bni1, stronger effect = lower value 1.02 | S. cerevisiae deletion strains, locus YNL298W, strain CLA4, stronger effect = lower value 1.01 | S. cerevisiae deletion strains, locus YNL307C, strain MCK1, stronger effect = lower value 1.02 | S. cerevisiae deletion strains, locus YNL322C, strain KRE1 (second series), stronger effect = lower value 1.03 | S. cerevisiae deletion strains, locus YNR049C, strain mso1, stronger effect = lower value 1.02 | S. cerevisiae deletion strains, locus YNR052C, strain pop2, stronger effect = lower value 1.02 | S. cerevisiae deletion strains, locus YOL012C, strain htz1 1.13 | S. cerevisiae deletion strains, locus YOL147C, strain pex11, stronger effect = lower value 1.02 | S. cerevisiae deletion strains, locus YOR001W, strain rrp6, stronger effect = lower value 1 | S. cerevisiae deletion strains, locus YOR061W, strain CKA2, stronger effect = lower value 1 | S. cerevisiae deletion strains, locus YOR069W, strain VPS5, stronger effect = lower value 1.01 | S. cerevisiae deletion strains, locus YOR070C, strain gyp1, stronger effect = lower value 1 | S. cerevisiae deletion strains, locus YOR080W, strain dia2, stronger effect = lower value 1.03 | S. cerevisiae deletion strains, locus YOR083W, strain WHI5, stronger effect = lower value 1.02 | S. cerevisiae deletion strains, locus YOR106W, strain vam3, stronger effect = lower value 1.01 | S. cerevisiae deletion strains, locus YOR136W, strain idh2, stronger effect = lower value 1.03 | S. cerevisiae deletion strains, locus YOR144C, strain elg1, stronger effect = lower value 1.02 | S. cerevisiae deletion strains, locus YOR184W, strain ser1, stronger effect = lower value 1.01 | S. cerevisiae deletion strains, locus YOR231W, strain MKK1, stronger effect = lower value 0.989 | S. cerevisiae deletion strains, locus YOR265W, strain rbl2, stronger effect = lower value 1.01 | S. cerevisiae deletion strains, locus YOR270C, strain vph1, stronger effect = lower value 1.01 | S. cerevisiae deletion strains, locus YOR290C, strain snf2, stronger effect = lower value 1.02 | S. cerevisiae deletion strains, locus YOR316C, strain cot1, stronger effect = lower value 1.01 | S. cerevisiae deletion strains, locus YPL051W, strain arl3, stronger effect = lower value 1.02 | S. cerevisiae deletion strains, locus YPL078C, strain atp4, stronger effect = lower value 1.02 | S. cerevisiae deletion strains, locus YPL106C, strain sse1, stronger effect = lower value 1.03 | S. cerevisiae deletion strains, locus YPL240C, strain hsp82, stronger effect = lower value 1.01 | S. cerevisiae deletion strains, locus YPL256C, strain CLN2, stronger effect = lower value 0.941 | S. cerevisiae deletion strains, locus YPR119W, strain clb2, stronger effect = lower value 1.01 | S. cerevisiae deletion strains, locus YPR141C, strain kar3, stronger effect = lower value 1.02 | S. cerevisiae deletion strains, locus YPR163C, strain tif3, stronger effect = lower value 1.02 | S. cerevisiae deletion strains, locus YPR167C, strain met16, stronger effect = lower value 1.03 | S. cerevisiae deletion strains, strain wtn01, stronger effect = lower value 1.01 | S. cerevisiae strains, strain wild type, stronger effect = lower value 1.01
